Results published in PubChem BioAssay (NCI).
This is part of a sample that, as a whole, favours compounds with a hit. Of some 83,000 tested, about 20% had one in any assay.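 Activity criterion: percent growth below 10, measured after cells in 96-well plates were exposed to a single compound concentration for 48 hours.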 The source made the active and inactive calls.

Legend:
Experiment in all cases: NCI-60 one-dose screen, 48 h (100 = growth as untreated, 0 = no growth, -100 = all killed)
Details in all cases: 10 µM unless noted
[1] = system: HCT-15 colon
[2] = system: HT29 colon
[3] = system: SNB-75 CNS
[4] = system: SNB-19 CNS
[5] = system: U251 CNS
[6] = system: PC-3 prostate
[7] = system: SK-MEL-5 melanoma
[8] = system: UACC-62 melanoma
[9] = system: LOX IMVI melanoma
[10] = system: SK-MEL-28 melanoma
[11] = system: SK-MEL-2 melanoma
[12] = system: EKVX NSCLC
[13] = system: SN12C renal
[14] = system: UO-31 renal
[15] = system: TK-10 renal
[16] = system: ACHN renal
[17] = system: CAKI-1 renal
[18] = system: A498 renal
[19] = system: CCRF-CEM leukemia
[20] = system: MOLT-4 leukemia

Measured: growth

CCOc1ncc([N+](=O)[O-])c(OCC)n1
inactive: [1] 104% | [2] 121% | [3] 97% | [4] 104% | [5] 109% | [6] 88.1% | [7] 99.9% | [8] 95.9% | [9] 101% | [10] 105% | [11] 103% | [12] 122% | [13] 91.8% | [14] 106% | [15] 115% | [16] 106% | [17] 116% | [18] 111% | [19] 101% | [20] 90.9%

CC[C@@H](C(=O)[C@@H](C)[C@@H](O)[C@H](C)[C@@H]1O[C@@H]([C@@H](CC)C(=O)ONC(=O)c2ccccc2O)CC[C@@H]1C)C1O[C@]2(C=CC(=O)[C@]3(CC[C@@](C)([C@H]4CC[C@](O)(CC)[C@H](C)O4)O3)O2)[C@H](C)C[C@@H]1C (stereo not given in full)
inactive: [1] 44.5% | [2] 33.9% | [3] 64.3% | [4] 48.4% | [5] 32.1% | [6] 31.3% | [7] 11% | [8] 63.3% | [9] 45.4% | [10] 73.3% | [11] 76.9% | [12] 45.2% | [13] 24.1% | [14] 36.9% | [15] 75.8% | [16] 50.2% | [17] 39.2% | [18] 36.4% | [19] 36.6% | [20] 45.1%

NS(=O)(=O)c1ccc(C(=O)N=Nc2c(O)[nH]c3ccc(Cl)cc23)cc1
inactive: [1] 99.4% | [2] 99.7% | [3] 89% | [4] 91.3% | [5] 99.7% | [6] 97.4% | [7] 103% | [8] 105% | [9] 102% | [10] 114% | [11] 105% | [12] 95.8% | [13] 94.9% | [14] 83.8% | [15] 115% | [16] 107% | [17] 92.6% | [18] 75.3% | [19] 99.7% | [20] 107%

NC(=O)c1ccccc1OCC(=O)Nc1ccc(Cl)c(Cl)c1
inactive: [1] 102% | [2] 113% | [3] 83.3% | [4] 93.2% | [5] 97.3% | [6] 106% | [7] 99.9% | [8] 83.3% | [9] 108% | [10] 107% | [11] 107% | [12] 92.2% | [13] 101% | [14] 84.1% | [15] 143% | [16] 89.3% | [17] 70.6% | [18] 93.7% | [19] 92.3% | [20] 89%

COc1ccc(Nc2ncc(C#N)c(NCCCNC(=O)C3CCC3)n2)cc1
inactive: [1] 49.7% | [2] 61.9% | [3] 58.1% | [4] 68.9% | [5] 60.1% | [6] 71.9% | [7] 92% | [8] 78.1% | [9] 32.6% | [10] 103% | [11] 80.6% | [12] 87.3% | [13] 35.3% | [14] 11.1% | [15] 41.4% | [16] 48.1% | [17] 26.3% | [18] 52.8% | [19] 45.5% | [20] 34.7%

COc1ccc(/C=N/NC(=O)Cn2c(-c3ccc(S(C)(=O)=O)cc3)nc3ccccc32)cc1
inactive: [1] 98.8% | [2] 103% | [3] 101% | [4] 100% | [5] 106% | [6] 93.2% | [7] 96.7% | [8] 90.8% | [9] 114% | [10] 102% | [11] 107% | [12] 97% | [13] 99.9% | [14] 75.9% | [15] 109% | [16] 105% | [17] 93% | [18] 95% | [19] 106% | [20] 141%

COc1cc([C@@H](CCO)C[C@H](C)c2ccc3ccccc3c2)cc(OC)c1OC
active: [3] -10%
inactive: [1] 26.3% | [2] 11.2% | [4] 37.8% | [5] 27.8% | [6] 29.7% | [7] 28% | [8] 39.2% | [9] 39.2% | [10] 61.8% | [11] 16.1% | [12] 49.1% | [13] 42.2% | [14] 44.2% | [15] 49.3% | [16] 43.6% | [17] 28.8% | [18] 25.3% | [19] 21.6% | [20] 25.7%

COc1ccc(N=C2NN=C(c3c[nH]c4ccccc34)CS2)cc1OC
active: [6] -41.3%
inactive: [1] 43.3% | [2] 25.3% | [3] 42.2% | [4] 51.8% | [5] 44.8% | [7] 51.9% | [8] 35.6% | [9] 45.1% | [10] 63.7% | [11] 19.1% | [12] 63.3% | [13] 70.7% | [14] 35.9% | [15] 96% | [16] 62.8% | [17] 63.8% | [18] 62.5% | [19] 39.5% | [20] 39.9%

O=C(Nc1cccnc1Nc1ccccc1)c1cn(Cc2cccc(Oc3ccccc3)c2)nn1
inactive: [1] 30.5% | [2] 38.2% | [3] 47.6% | [4] 64.5% | [5] 54.4% | [6] 49.3% | [7] 26.6% | [8] 32.8% | [9] 37% | [10] 55.1% | [11] 75.6% | [12] 59.8% | [13] 56.7% | [14] 51.8% | [15] 82.1% | [16] 76.6% | [17] 69.6% | [18] 45.3% | [19] 47.4% | [20] 31.1%

N=C(N)c1ccc(OCCSCCOc2ccc(C(=N)N)cc2)cc1
inactive: [1] 85.1% | [2] 85.4% | [3] 71.2% | [4] 56.7% | [5] 48% | [6] 90.6% | [7] 41.4% | [8] 67.4% | [9] 90.5% | [10] 92.2% | [11] 82.5% | [12] 56.6% | [13] 37.4% | [14] 70.7% | [15] 60.8% | [16] 74.3% | [17] 51.7% | [18] 51.7% | [19] 97.6% | [20] 93.4%

CNCCCNc1nc2ccccc2c2c(=O)c3cc(Cl)ccc3sc12
active: [1] -19.5% | [2] -92.4% | [5] -87.2% | [9] -90.3% | [14] 7.83% | [20] -42%
inactive: [3] 61% | [4] 55.7% | [6] 32.8% | [7] 71.4% | [8] 10.9% | [10] 50.8% | [11] 95.3% | [12] 76.7% | [13] 24.9% | [15] 68.9% | [16] 13.3% | [17] 43.8% | [18] 76.2% | [19] 12.3%

CN(C)/C(N)=N/N=C(\c1ccccc1)c1ccccn1
inactive: [1] 90.5% | [2] 110% | [3] 101% | [4] 106% | [5] 96.7% | [6] 81.5% | [7] 95.5% | [8] 105% | [9] 93% | [10] 113% | [11] 106% | [12] 112% | [13] 99.4% | [14] 83.6% | [15] 94.6% | [16] 95.7% | [17] 97.1% | [18] 105% | [19] 81.4% | [20] 91.5%

CCOc1ccc(NC(=O)Nc2ccc(OCC)cc2)cc1
inactive: [1] 106% | [2] 107% | [3] 106% | [4] 107% | [5] 99.8% | [6] 100% | [7] 104% | [8] 105% | [9] 98.3% | [10] 101% | [11] 121% | [12] 108% | [13] 104% | [14] 95.2% | [15] 107% | [16] 116% | [17] 103% | [18] 104% | [19] 107% | [20] 99.3%

CN1CC(c2ccc(Br)cc2)C(C(=O)c2ccc(Br)cc2)C12C(=O)Nc1ccccc12 (stereo not given)
inactive: [1] 59.5% | [2] 36% | [3] 71.9% | [4] 85.1% | [5] 82.3% | [6] 43.5% | [7] 94.2% | [8] 63.9% | [9] 79.8% | [10] 95.6% | [11] 82.9% | [12] 70.1% | [13] 70% | [14] 48.3% | [15] 92.1% | [16] 79.6% | [17] 46.9% | [18] 88.9% | [19] 80.2% | [20] 64.3%

O=S(O)c1cc(Cl)cc(Cl)c1OCc1ccccc1
inactive: [1] 112% | [2] 104% | [3] 98.7% | [4] 102% | [5] 93.7% | [6] 84.5% | [7] 96.3% | [8] 107% | [9] 108% | [10] 105% | [11] 105% | [12] 99.1% | [13] 98.4% | [14] 90.3% | [15] 101% | [16] 110% | [17] 99% | [18] 80% | [19] 102% | [20] 101%

Nc1ncnc2c1N=C(c1ccc(F)cc1)CC(c1cccc(Nc3ccnc4cc(Cl)ccc34)c1)N2 (stereo not given)
inactive: [1] 48.4% | [2] 62.8% | [3] 72.7% | [4] 82% | [5] 66.2% | [6] 66.3% | [7] 72% | [8] 89.5% | [9] 68.2% | [10] 95.3% | [11] 89.1% | [12] 64.9% | [13] 79.7% | [14] 59.6% | [15] 105% | [16] 96.3% | [17] 70.5% | [18] 92.3% | [19] 74.1% | [20] 39.6%
